Measured values: PubChem BioAssay (EPA / NIEHS)
Calls of active or inactive are those of the source. How the source made its calls: active means hit-call score of the fitted dose curve at least 0.9, where 1 is the maximum; inactive means score below 0.9.

Tests used:
[1] = read-out: TIMP metallopeptidase inhibitor 1 (TIMP1), TIMP1 (gene 7076); assay: BSK_hDFCGF_TIMP1: BioMAP Diversity Plus: hDFCGF Assay for TIMP metallopeptidase inhibitor 1 (TIMP1) Biomarker Activity (AID 2283062); conditions: primary human foreskin fibroblasts; actives raise or lower the signal
How it was run: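 Human foreskin fibroblast primary cultures dosed for 24 h; secreted/surface TIMP-1 quantified by ELISA. Bidirectional curve fitting against DMSO baseline; cytotoxicity tracked in parallel cultures by SRB total-protein staining.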

[2] = read-out: Monokine induced gamma interferon (MIG), CXCL9 (gene 4283); assay: BSK_hDFCGF_MIG: BioMAP Diversity Plus: hDFCGF Assay for Monokine induced gamma interferon (MIG) Biomarker Activity (AID 2283063); conditions: primary human foreskin fibroblasts; actives raise or lower the signal
How it was run: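 MIG/CXCL9 measured by ELISA 24 h after dosing primary human skin fibroblasts. Activity fitted in both directions against DMSO controls. Cytotoxicity was checked in parallel cultures by SRB staining read at 560 nm.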

[3] = read-out: Matrix Metallopeptidase 1 (MMP1), MMP1 (gene 4312); assay: BSK_hDFCGF_MMP1: BioMAP Diversity Plus: hDFCGF Assay for Matrix Metallopeptidase 1 (MMP1) Biomarker Activity (AID 2283064); conditions: primary human foreskin fibroblasts; actives raise or lower the signal
How it was run: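 ELISA read-out of MMP1 from human foreskin fibroblasts (primary skin cells), 24 h post-dose. Gain or loss of signal was fitted bidirectionally versus DMSO negative control; cytotoxicity was checked by SRB in parallel cultures.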

[4] = read-out: Vascular cell adhesion molecule 1 (VCAM1), VCAM1 (gene 7412); assay: BSK_hDFCGF_VCAM1: BioMAP Diversity Plus: hDFCGF Assay for Vascular cell adhesion molecule 1 (VCAM1) Biomarker Activity (AID 2283065); conditions: primary human foreskin fibroblasts; actives raise or lower the signal;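 on AC50: VCAM-1 protein level quantified by ELISA after 24 h chemical exposure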
How it was run: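 Human foreskin fibroblast primary cells dosed with chemical, VCAM-1 measured by ELISA at 24 h. Bidirectional curve fitting relative to DMSO as negative control/baseline.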

[5] = read-out: Plasminogen activator inhibitor-1 (PAI1), SERPINE1 (gene 5054); assay: BSK_hDFCGF_PAI1: BioMAP Diversity Plus: hDFCGF Assay for Plasminogen activator inhibitor-1 (PAI1) Biomarker Activity (AID 2283066); conditions: primary human foreskin fibroblasts; actives raise or lower the signal
How it was run: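 ELISA readout of PAI-1 from primary human skin fibroblast cultures, 24 h after compound addition. Gain or loss of signal was fitted bidirectionally against DMSO baseline.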

[6] = read-out: Intercellular Adhesion Molecule 1 (ICAM1), ICAM1 (gene 3383); assay: BSK_KF3CT_ICAM1: BioMAP Diversity Plus: KF3CT Assay for Intercellular Adhesion Molecule 1 (ICAM1) Biomarker Activity (AID 2283067); conditions: primary human keratinocytes with fibroblasts; actives raise or lower the signal
How it was run: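 Human keratinocyte–foreskin fibroblast co-culture was treated for 24 h. Cell-surface ICAM-1 was quantified by ELISA, fitted bidirectionally relative to DMSO. Cytotoxicity was checked in parallel cultures by SRB total-protein staining.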

[7] = read-out: Interferon-gamma inducible Protein 10 (IP10), CXCL10 (gene 3627); assay: BSK_KF3CT_IP10: BioMAP Diversity Plus: KF3CT Assay for Interferon-gamma inducible Protein 10 (IP10) Biomarker Activity (AID 2283068); conditions: primary human keratinocytes with fibroblasts; actives raise or lower the signal
How it was run: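 ELISA read-out of IP-10 after 24 h chemical dosing of human skin primary co-culture (keratinocytes, foreskin fibroblasts). Gain or loss of signal relative to DMSO, bidirectional curve fit.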

[8] = BSK_KF3CT_SRB: Viability Assessment in the BioMAP Diversity Plus: KF3CT Assay (AID 2283069); conditions: primary human keratinocytes with fibroblasts;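 further: total protein by sulforhodamine B staining as a cytotoxicity measure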
How it was run: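 SRB read-out at 560 nm (0.1% stain, TCA-fixed cells) gauges overt cytotoxicity in a human skin keratinocyte–fibroblast co-culture 24 h post-dosing. Signal change was fitted bidirectionally relative to DMSO control.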

[9] = read-out: Interleukin-1 alpha (IL1a), IL1A (gene 3552); assay: BSK_KF3CT_IL1a: BioMAP Diversity Plus: KF3CT Assay for Interleukin-1 alpha (IL1a) Biomarker Activity (AID 2283070); conditions: primary human keratinocytes with fibroblasts; actives raise or lower the signal
How it was run: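 Primary skin co-culture (keratinocytes, foreskin fibroblasts), 24 h exposure; ELISA for IL-1a; bidirectional curve fit vs DMSO.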

[10] = read-out: TIMP metallopeptidase inhibitor 2 (TIMP2), TIMP2 (gene 7077); assay: BSK_KF3CT_TIMP2: BioMAP Diversity Plus: KF3CT Assay for TIMP metallopeptidase inhibitor 2 (TIMP2) Biomarker Activity (AID 2283071); conditions: primary human keratinocytes with fibroblasts; actives raise or lower the signal
How it was run: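 ELISA readout of TIMP-2 in keratinocyte plus foreskin fibroblast co-cultures (human skin primary cells), 24 h post-dose. Gain or loss of signal fitted relative to DMSO.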

[11] = read-out: Transforming growth factor beta 1 (TGFb1), TGFB1 (gene 7040); assay: BSK_KF3CT_TGFb1: BioMAP Diversity Plus: KF3CT Assay for Transforming growth factor beta 1 (TGFb1) Biomarker Activity (AID 2283072); conditions: primary human keratinocytes with fibroblasts; actives raise or lower the signal
How it was run: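 Read-out: ELISA for TGF-b1 in keratinocyte/foreskin fibroblast human skin co-culture, 24 h after dosing; bidirectional curve fit vs DMSO baseline; gain or loss of signal scored.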

[12] = read-out: C-C motif chemokine 2 (Homo sapiens) (UniProt P13500); assay: BSK_KF3CT_MCP1: BioMAP Diversity Plus: KF3CT Assay for Monocyte Chemoattractant Protein 1 (MCP1/CCL2) Biomarker Activity (AID 2283073); conditions: primary human keratinocytes with fibroblasts; actives raise or lower the signal
How it was run: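 Human keratinocyte–foreskin fibroblast co-culture; MCP-1 measured by ELISA 24 h after dosing. Bidirectional fit vs DMSO; cytotoxicity tracked by SRB total protein in parallel cultures.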

[13] = read-out: Matrix Metallopeptidase 9 (MMP9), MMP9 (gene 4318); assay: BSK_KF3CT_MMP9: BioMAP Diversity Plus: KF3CT Assay for Matrix Metallopeptidase 9 (MMP9) Biomarker Activity (AID 2283074); conditions: primary human keratinocytes with fibroblasts; actives raise or lower the signal;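 on AC50: MMP9 protein level quantified by ELISA in the co-culture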
How it was run: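 ELISA read-out of MMP-9 at 24 h post-dosing in a co-culture of human skin keratinocytes and foreskin fibroblasts. Gain or loss of signal was fitted in both directions against DMSO.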

[14] = read-out: urokinase plasminogen activator (uPA), PLAU (gene 5328); assay: BSK_KF3CT_uPA: BioMAP Diversity Plus: KF3CT Assay for urokinase plasminogen activator (uPA) Biomarker Activity (AID 2283075); conditions: primary human keratinocytes with fibroblasts; actives raise or lower the signal
How it was run: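 Skin co-culture (keratinocytes + foreskin fibroblasts), human primary; 24 h post-dose; uPA by ELISA; gain/loss fit vs DMSO baseline.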

CD40, CD40 (gene 958) = assay: BSK_LPS_CD40: BioMAP Diversity Plus: LPS Assay for CD40 Biomarker Activity (AID 2283076); conditions: primary human HUVEC with PBMC; actives raise or lower the signal
How it was run: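 HUVEC plus PBMC co-culture stimulated with LPS; CD40 quantified by ELISA 24 h after compound dosing. Fitting was bidirectional relative to DMSO. SRB staining of parallel cultures flagged overt cytotoxicity.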

[15] = read-out: E-selectin (Homo sapiens) (UniProt P16581); assay: BSK_LPS_Eselectin: BioMAP Diversity Plus: LPS Assay for Eselectin Biomarker Activity (AID 2283077); conditions: primary human HUVEC with PBMC; actives raise or lower the signal
How it was run: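 Human umbilical vein endothelial cells co-cultured with PBMC under LPS stimulation; cell-surface E-selectin measured by ELISA 24 h after dosing. Change in either direction versus DMSO, with SRB total-protein staining in parallel cultures for cytotoxicity.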

[16] = read-out: Interleukin-8 (IL8), CXCL8 (gene 3576); assay: BSK_LPS_IL8: BioMAP Diversity Plus: LPS Assay for Interleukin-8 (IL8) Biomarker Activity (AID 2283078); conditions: primary human HUVEC with PBMC; actives raise or lower the signal
How it was run: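 Human umbilical vein endothelial cells co-cultured with PBMC, LPS-stimulated, exposed to compound for 24 h. IL-8 quantified by ELISA; fitted in both directions against DMSO, with SRB total-protein staining of parallel cultures for cytotoxicity.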

[17] = BSK_LPS_SRB: Viability Assessment in the BioMAP Diversity Plus: LPS Assay (AID 2283079); conditions: primary human HUVEC with PBMC;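 further: total protein by sulforhodamine B absorbance as a cytotoxicity measure; measured one day after compound addition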
How it was run: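 Co-culture of human umbilical vein endothelial cells and PBMC, read 24 h after dosing. Total protein by 0.1% SRB staining after 10% TCA fixation, absorbance at 560 nm; bidirectional fit against DMSO.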

[18] = read-out: Interleukin-1 alpha (IL1a), IL1A (gene 3552); assay: BSK_LPS_IL1a: BioMAP Diversity Plus: LPS Assay for Interleukin-1 alpha (IL1a) Biomarker Activity (AID 2283080); conditions: primary human HUVEC with PBMC; actives raise or lower the signal
How it was run: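 Human umbilical vein endothelial cells co-cultured with PBMC and stimulated with LPS; IL-1a measured by ELISA 24 h after dosing. Bidirectional fitting against DMSO; cytotoxicity checked by SRB staining in parallel cultures.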

[19] = read-out: Monocyte Chemoattractant Protein-1 (MCP1), CCL2 (gene 6347); assay: BSK_LPS_MCP1: BioMAP Diversity Plus: LPS Assay for Monocyte Chemoattractant Protein-1 (MCP1) Biomarker Activity (AID 2283081); conditions: primary human HUVEC with PBMC; actives raise or lower the signal;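 on AC50: secreted MCP-1 protein quantified by ELISA in culture supernatant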
How it was run: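 Human umbilical vein endothelial cells co-cultured with PBMC, LPS-stimulated; secreted MCP-1 measured by ELISA 24 h after compound addition. Bidirectional curve fitting against DMSO baseline; SRB total-protein staining in parallel cultures for cytotoxicity.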

Measured: AC50

Chain of E-selectin (Homo sapiens) (P16581 whole entry, looked up): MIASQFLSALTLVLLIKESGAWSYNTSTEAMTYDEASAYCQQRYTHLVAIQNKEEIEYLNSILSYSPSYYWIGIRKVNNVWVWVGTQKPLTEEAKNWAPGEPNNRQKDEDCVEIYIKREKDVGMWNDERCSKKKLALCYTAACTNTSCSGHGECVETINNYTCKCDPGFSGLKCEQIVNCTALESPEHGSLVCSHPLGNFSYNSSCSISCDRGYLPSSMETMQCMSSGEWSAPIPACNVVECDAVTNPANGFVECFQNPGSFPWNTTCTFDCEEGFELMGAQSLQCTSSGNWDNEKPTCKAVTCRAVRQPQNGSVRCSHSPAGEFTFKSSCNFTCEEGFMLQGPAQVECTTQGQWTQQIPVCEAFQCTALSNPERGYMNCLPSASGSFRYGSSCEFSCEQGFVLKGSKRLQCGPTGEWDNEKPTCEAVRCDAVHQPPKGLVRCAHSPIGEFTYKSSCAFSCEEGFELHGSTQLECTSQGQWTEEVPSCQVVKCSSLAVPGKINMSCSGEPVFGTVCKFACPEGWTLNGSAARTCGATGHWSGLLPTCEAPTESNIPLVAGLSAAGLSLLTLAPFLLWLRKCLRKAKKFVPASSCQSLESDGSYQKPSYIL

CC(C)(C)CC(C)(C)c1ccc(OCCOCC[N+](C)(C)Cc2ccccc2)cc1
active: [1] 5 µM | [2] 7.5 µM | [3] 5 µM | [4] 6.9 µM | [5] 5 µM | [6] 9.07 µM | [7] 7.61 µM | [8] 6.61 µM | [9] 8.08 µM | [10] 2.26 µM | [11] 3.38 µM | [12] 8.05 µM | [13] 5 µM | [14] 5 µM | CD40, CD40 (gene 958) 7.8 µM | [15] 7.56 µM | [16] 6.61 µM | [17] 8.5 µM | [18] 5 µM | [19] 7.38 µM

c1ccc(Oc2ccccc2)cc1
inactive: [1] | [2] | [3] | [4] | [5] | [6] | [8] | CD40, CD40 (gene 958) | [15] | [16] | [17] | [18] | [19]
active: [7] 34.6 µM | [9] 20 µM | [10] 30.8 µM | [11] 20 µM | [12] 30.7 µM | [13] 20 µM | [14] 20 µM

CS(=O)(=O)c1ccc(C2=C(c3ccccc3)C(=O)OC2)cc1
inactive: [1] | [2] | [3] | [4] | [5] | [6] | [8] | [9] | [10] | [11] | [12] | [13] | [14] | CD40, CD40 (gene 958) | [15] | [16] | [18] | [19]
active: [7] 0.0374 µM | [17] 1.98 µM

O=C1OC2(c3ccccc31)c1ccc(O)c(Br)c1Oc1c2ccc(O)c1Br
active: [4] 7.49 µM | [9] 20 µM | [10] 20 µM | [11] 4.66 µM | [12] 20 µM | CD40, CD40 (gene 958) 20 µM | [15] 24.5 µM | [18] 20 µM | [19] 20 µM
inactive: [1] | [2] | [3] | [5] | [6] | [7] | [8] | [13] | [14] | [16] | [17]

CSCCC=O
inactive: [1] | [2] | [3] | [4] | [5] | [6] | [7] | [8] | [9] | [10] | [11] | [12] | [13] | [14] | CD40, CD40 (gene 958) | [15] | [16] | [17] | [19]
